Results as given in PubChem BioAssay AID1159580 (chemical genetic matrix, 2015).
Values joined by “and” are separate entries in the source; they are usually repeats but may differ in a detail not shown here. Identical values can stand only once. The whole screen tested about 5,500 compounds, of which about 2,000 (36%) were called active. Not shown: some 18% with an inconclusive outcome. Cut-off read from the data, not from the text of the source: active = normalized growth mostly below about 0.91 (no sharp cut-off); inconclusive = no clear call, values can overlap the other calls; inactive = mostly above about 0.92. The list shows a part of the results.

Experiment: chemical genetic growth profiling, strain panel (AID 1159580);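 note: tested at 20 µM; growth read once vehicle control cultures reached saturation at 30 °C; 1 = growth at the plate median or of vehicle wells; lower values mean less growth of the strain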
Conditions: S. cerevisiae deletion strains, growth OD

Measured: normalized growth

CC(N)C(=O)OC(C)(C)Cc1ccc(Cl)cc1 (stereo unspecified)
inactive: locus YAL013W, strain DEP1, active compounds read low 0.986 and 1.01 | locus YAL021C, strain ccr4, active compounds read low 1.03 | locus YAL026C, strain drs2, active compounds read low 1.03 | locus YAL030W, strain snc1, active compounds read low 1.01 | locus YAL040C, strain CLN3, active compounds read low 1 | locus YBL061C, strain skt5, active compounds read low 1.02 | locus YBR009C, strain hhf1, active compounds read low 1.06 | locus YBR021W, strain FUR4, active compounds read low 0.943 | locus YBR023C, strain chs3, active compounds read low 1.02 | locus YBR171W, strain sec66, active compounds read low 1.02 | locus YBR229C, strain ROT2, active compounds read low 0.957 | locus YBR231C, strain swc5, active compounds read low 1.01 | locus YBR279W, strain paf1, active compounds read low 1.01 | locus YCL011C, strain gbp2, active compounds read low 1.01 | locus YCL016C, strain dcc1, active compounds read low 1.01 | locus YCL029C, strain bik1, active compounds read low 0.987 | locus YCL061C, strain MRC1 (second series), active compounds read low 0.995 | locus YCL061C, strain MRC1, active compounds read low 1.02 | locus YCL069W, strain vba3, active compounds read low 1.01 | locus YCR088W, strain abp1, active compounds read low 1.01 | locus YDL005C, strain med2, active compounds read low 1.03 | locus YDL035C, strain GPR1, active compounds read low 0.98 | locus YDL040C, strain nat1, active compounds read low 1 | locus YDL074C, strain BRE1, active compounds read low 0.988 | locus YDL101C, strain DUN1, active compounds read low 0.983 | locus YDL134C, strain PPH21, active compounds read low 0.984 | locus YDL185W, strain tfp1, active compounds read low 0.996 | locus YDL192W, strain arf1, active compounds read low 0.983 | locus YDR001C, strain nth1, active compounds read low 1.02 | locus YDR069C, strain doa4, active compounds read low 1.03 | locus YDR101C, strain arx1, active compounds read low 0.983 | locus YDR137W, strain rgp1, active compounds read low 1.05 | locus YDR150W, strain NUM1, active compounds read low 0.96 | locus YDR159W, strain sac3, active compounds read low 1.01 | locus YDR162C, strain NBP2, active compounds read low 0.985 | locus YDR195W, strain ref2 0.97 | locus YDR297W, strain sur2, active compounds read low 1.01 | locus YDR318W, strain mcm21, active compounds read low 0.996 | locus YDR334W, strain swr1, active compounds read low 1.02 | locus YDR335W, strain msn5, active compounds read low 1.02 | locus YDR363W, strain ESC2, active compounds read low 0.999 | locus YDR388W, active compounds read low 0.989 | locus YDR392W, strain spt3, active compounds read low 1.03 | locus YDR502C, strain sam2, active compounds read low 0.991 | locus YEL003W, strain gim4, active compounds read low 1.01 | locus YEL037C, strain rad23, active compounds read low 1.01 | locus YEL061C, strain CIN8 (second series), active compounds read low 1.02 | locus YEL061C, strain CIN8, active compounds read low 0.977 | locus YER002W, strain NOP16, active compounds read low 1.02 | locus YER015W, strain faa2, active compounds read low 1.01 | locus YER016W, strain bim1, active compounds read low 1.01 | locus YER110C, active compounds read low 0.972 | locus YER111C, strain swi4, active compounds read low 1.03 | locus YER155C, strain BEM2 (second series), active compounds read low 0.996 | locus YER155C, strain BEM2, active compounds read low 1 | locus YER167W, strain BCK2, active compounds read low 1.01 | locus YFR010W, strain ubp6, active compounds read low 1.03 | locus YGL078C, strain dbp3, active compounds read low 0.983 | locus YGL086W, strain mad1, active compounds read low 0.975 | locus YGL167C, strain pmr1, active compounds read low 1.01 | locus YGL173C, strain kem1, active compounds read low 1.04 | locus YGL227W, strain vid30, active compounds read low 1.01 | locus YGL240W, strain doc1, active compounds read low 1.02 | locus YGL248W, strain PDE1, active compounds read low 0.984 | locus YGL253W, strain hxk2, active compounds read low 1.01 | locus YGR078C, strain PAC10, active compounds read low 0.982 | locus YGR135W, strain pre9, active compounds read low 0.994 | locus YGR229C, strain SMI1, active compounds read low 0.996 | locus YGR252W, strain gcn5, active compounds read low 0.882 | locus YHR013C, strain ard1, active compounds read low 1.04 | locus YHR027C, strain rpn1, active compounds read low 1.01 | locus YHR030C, strain SLT2, active compounds read low 0.982 and 1.03 | locus YHR079C, strain IRE1 (second series), active compounds read low 0.994 | locus YHR079C, strain IRE1, active compounds read low 1.03 | locus YHR094C, strain hxt1, active compounds read low 0.995 | locus YHR129C, strain ARP1, active compounds read low 0.997 | locus YHR142W, strain chs7, active compounds read low 1.04 | locus YHR200W, strain rpn10, active compounds read low 0.987 | locus YIL066C, strain RNR3, active compounds read low 0.965 | locus YIL073C, strain SPO22, active compounds read low 1.02 | locus YIL125W, strain kgd1, active compounds read low 0.984 | locus YIR030C, strain dcg1, active compounds read low 0.977 | locus YJL092W, strain hpr5, active compounds read low 1.02 | locus YJL095W, strain BCK1 (second series), active compounds read low 1 | locus YJL095W, strain BCK1, active compounds read low 1.02 and 1.01 | locus YJL115W, strain asf1, active compounds read low 1.02 | locus YJL129C, strain trk1, active compounds read low 1.03 | locus YJL134W, strain LCB3, active compounds read low 0.983 | locus YJL154C, strain vps35, active compounds read low 1.01 | locus YJL164C, strain tpk1, active compounds read low 1.03 | locus YJL166W, strain qcr8, active compounds read low 1.04 | locus YJL168C, strain set2, active compounds read low 0.989 | locus YJL187C, strain SWE1 (second series), active compounds read low 0.978 | locus YJL187C, strain SWE1, active compounds read low 1.01 | locus YJR043C, strain POL32, active compounds read low 1.02 | locus YJR066W, strain TOR1, active compounds read low 0.971
